The source made the active and inactive calls.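 The calls were made as follows: active = viability loss from added drug above about 55%, and viability with drug at most 40%, in both replicates (limit read from the data, passing the limit was not always enough); inconclusive = both conditions met in only one replicate; inactive = neither replicate meets both conditions.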
Assay: MRP1 drug-resistance reversers in H69AR cells – cell-based, doxorubicin co-treatment, pilot screen (AID 601)
Conditions: H69AR cells + 2 uM doxorubicin, CellTiter-Glo, 72 h; at 10 µM; stronger effect = higher value

SMILES | differential viability (reversal)
Cn1c(=O)[nH]c(=O)c2[nH]c(NCCCN3CCOCC3)nc21 | 16.1% (inactive)
COc1ccc(CN(Cc2nc3ccccc3c(=O)[nH]2)C(=O)NC2CCCCC2)cc1 | 0.78% (inactive)
O=C(Nc1ccncc1)c1cncc(Br)c1 | 4.04% (inactive)
COc1ccc(C(=O)Nc2ccc(C)cn2)c(OC)c1 | 11.2% (inactive)
C/C(=N\O)C(C)/[N+]([O-])=C/c1nc(C)c(C)n1O (stereo unspecified) | -8.95% (inactive)
CCC(C)(C)NC(=O)C(c1ccco1)N(C(=O)Cn1nnc2ccccc21)c1ccc2c(c1)OCO2 (stereo unspecified) | 18.9% (inactive)
COc1ccc(OC)c(S(=O)(=O)N2c3ccccc3CC2C)c1 (stereo unspecified) | -11.7% (inactive)
O=C(COc1ccccc1)Nc1ccc(-c2nnc(-c3ccco3)o2)cc1 | 8.73% (inactive)
Cc1ccc(-c2noc(CCC(=O)NCC3CCN(Cc4cccc(C)c4)CC3)n2)cc1 | -11% (inactive)
CCOc1cc(C(=O)N2CCN=C2SC)cc(OCC)c1OCC | 10.1% (inactive)
COc1ccc(-n2c(=O)c3c4c(sc3n3c(C)nnc23)CCCC4)cc1 | 15.6% (inactive)
COc1ccc(CCNC(=O)c2cc(-c3cc(C)c(C)cc3O)n[nH]2)cc1OC | 1.53% (inactive)
CCC(Oc1ccc2ccccc2c1)C(=O)O (stereo unspecified) | -1.54% (inactive)
O=C(O)C1CC=CCC1C(=O)Nc1cc(Cl)ccc1Cl (stereo unspecified) | 8.81% (inactive)
O=C(c1cnn2c(C(F)F)cc(C3CC3)nc12)N1CCOCC1 | 19.2% (inactive)
O=C(CSCCSCC(=O)c1ccco1)c1ccco1 | 11.3% (inactive)

— PubChem BioAssay
